Screens: PubChem BioAssay, several laboratories
Rows were chosen to be rich in hits. Some 1.3% of all compounds tested hit in one or more screens of this group.
NCOA2 inhibitor: human SRC2 (NCOA2) inhibition; HEK293 GAL4-SRC2 luciferase reporter, luminescence; inhibition, % at 9 µM; actives 0.17% (n = 370,000);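 active = inhibition above the mean inhibition of all tested compounds plus 3 SD, set per campaign, cut at about 52% in these data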;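 also: 0% = DMSO treated cells and 100% = cells given Gossypol at 36 µM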
SRC3 inh: inhibitors of human steroid receptor coactivator 3 (SRC3); Q9Y6Q9; HEK293 GAL4-SRC3 luciferase reporter, luminescence; inhibition, % at 3.6 µM; actives 0.17% (n = 360,000);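 active = inhibition above a per-campaign cutoff, the mean of all compounds plus 3 SD, cut at about 60% in these data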;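 also: 0% = DMSO-treated cells and 100% = gossypol-treated cells at 36 µM; higher means less SRC3-driven luciferase light from the GAL4 reporter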
LRH-1 inv ag: inverse agonists of human LRH-1 (NR5A2). HEK293T StAR-luciferase reporter, LRH-1 transfected, 24 h. inhibition, % at 3.6 µM. actives 0.13% (n = 360,000). AID 602396;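 active = inhibition above the mean inhibition of all tested compounds plus 3 SD, cut at about 73% in these data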;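 also: 0% = DMSO wells and 100% = reporter-only cells lacking LRH-1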
COUP-TFII inh: blocks human COUP-TFII nuclear receptor; P24468; HEK293T NGFI-A luciferase reporter, luminescence; inhibition, % at 8.6 µM; actives 0.7% (n = 370,000);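 active = inhibition above a per-plate cutoff, mean inhibition of test wells between control levels plus 3 SD, cut at about 38% in these data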;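 also: cells cotransfected with COUP-TFII expression vector driving the NGFI-A reporter; 0% = median of COUP-TF2 test wells and 100% = reporter-only cells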
Gli-Sufu block: antagonists of Gli-Sufu signaling; inhibition, % at 5 µM; Sufu-KO-LIGHT fibroblasts, Gli luciferase reporter luminescence; AID 588413; actives 0.74% (n = 340,000);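 active = inhibition above about 55%, limit read from the data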;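 also: 0% = DMSO-treated cells and 100% = wells with medium but no cells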
SRC1 inh: inhibits human SRC1 coactivator. inhibition, % at 3.6 µM. Q15788. AID 588354. HEK293 GAL4-SRC1 luciferase reporter, luminescence. actives 0.12% (n = 360,000);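 active = inhibition above the campaign mean plus 3 SD, with each screening campaign given its own cutoff, cut at about 60% in these data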;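 also: 0% = DMSO treated cells and 100% = gossypol at 36 µM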
VP16 Luc counter: inhibits VP16 reporter, flagging COUP-TFII antagonist hits. inhibition, % at 8.5 µM. HEK293 Gal4-VP16 luciferase reporter, luminescence. shares compounds with COUP-TFII inh. actives 25% (n = 2,500); in the data active = inhibition above about 13%
COUP-TFII conf: COUP-TFII (NR2F2) inhibition, confirmation assay; actives 45% (n = 2,500); AID 687008; HEK293 NGFI-A luciferase reporter, luminescence; inhibition, % at 8.5 µM; shares compounds with COUP-TFII inh;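 active = mean inhibition over three repeats above a set limit taken from the earlier primary screen, cut at about 38% in these data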;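 also: 100% = cells given the luciferase reporter alone without the COUP-TF2 vector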
* = called active by the depositor; / = no result given.

SMILES	NCOA2 inhibitor	SRC3 inh	LRH-1 inv ag	COUP-TFII inh	Gli-Sufu block	SRC1 inh	VP16 Luc counter	COUP-TFII conf
O=C(Nc1cccnc1)c1ccc(Cl)c(S(=O)(=O)N2CCc3ccccc32)c1	-2.5	10.1	-12.3	14.6	1.2	5.5	/	/
Cc1c(C(=O)O)sc2nc3n(c(=O)c12)CCCCC3	1.5	6.0	2.9	-18.6	4.1	-2.1	/	/
C=CCOC(=O)N1CCC(NS(=O)(=O)c2ccc3c(c2)CCN3C(C)=O)CC1	24.1	/	/	8.2	/	/	/	/
O=C(Nc1nonc1NC(=O)c1cccs1)c1cccs1	13.6	29.7	49.0	49.3*	20.7	29.8	3.6	34.2
COc1ccc(Cc2noc(CN3CCN(c4ccc(Cl)cn4)CC3)n2)cc1OC	19.1	38.9	11.2	41.3*	1.8	27.2	-7.0	13.1
COc1ccc(NC(=O)c2ccc(Cl)c(S(=O)(=O)N3CCc4ccccc4C3)c2)cn1	6.1	17.4	28.1	68.5*	-2.0	8.5	-2.7	18.3
O=C(Nc1ccc(S(=O)(=O)Nc2ccc(F)cc2)cc1)c1ccc(CN2CCOCC2)cc1	32.2	33.0	34.8	72.8*	4.3	23.8	8.7	61.8*
CC(=O)Nc1ccc(Nc2nc(-c3cc4ccccc4oc3=O)cs2)cc1	-8.3	-61.9	-55.4	40.0*	-13.8	-25.1	-135.4	-67.5
COc1cccc(N2CCN(c3c4c(nc5ncnn35)CCC4)CC2)c1	9.4	-5.5	21.1	54.9*	24.3	-9.4	-6.9	11.6
CC1=CC(=O)C(C2CCCCC2)=C/C1=N\OS(=O)(=O)c1ccccc1	/	/	/	48.2*	/	/	-3.0	-13.3
CCOc1ccc(CCNC(=O)c2cc3sccc3n2CC)cc1OCC	23.5	10.5	28.8	49.6*	3.2	13.1	-0.1	29.3
CC1CCN(C(=O)C2CCN(C(=O)c3cc4sccc4n3Cc3ccc(F)cc3)CC2)CC1	1.4	-4.1	22.5	3.5	-1.4	10.0	/	/
Cc1ccc(S(=O)(=O)n2ccc(-c3c(-c4ccc(F)cc4)noc3C)n2)cc1	18.1	/	/	18.0	/	/	/	/
O=C(Nc1ccccc1C(=O)O)c1ccc(Cl)c(S(=O)(=O)N2CCOCC2)c1	16.3	-10.3	-9.1	6.3	3.3	-14.3	/	/
COc1ccc(C2C(C(=O)Nc3ccc(F)cc3F)CCC(=O)N2c2ccc(OC)cc2)cc1 (stereo unspecified)	1.1	/	/	0.1	/	/	/	/
Cc1nc2ccccc2n1Cc1ccccc1Br	14.1	7.1	18.2	41.0*	49.5	10.8	-4.1	10.0
CCN(CC)C(=O)CC[C@@H]1CC[C@]2(CCCN(C(=O)c3cccnc3)C2)O1	-22.4	/	/	7.0	/	/	/	/
COc1ccc(Br)cc1C(C[N+](=O)[O-])c1c(N)n(C)c(=O)n(C)c1=O (stereo unspecified)	-27.6	-3.0	27.5	40.7*	7.2	-25.8	7.4	23.5
N#Cc1nc(N2CCCC2)nc(N2CCCC2)n1	15.2	17.2	19.1	46.8*	5.9	2.5	-5.9	33.5
c1ccc(-c2cccc(CNc3nc(-c4ccccn4)nnc3-c3ccccc3)c2)cc1	/	/	/	50.9*	/	/	-2.2	8.3
O=c1c2cc3cc(Cl)ccc3nc2ncn1CCc1c[nH]c2ccccc12	-7.7	/	/	-8.3	/	/	/	/
COC(=O)c1cc2c(c3c4cc(F)ccc4n(S(=O)(=O)c4cccc(C)c4)c13)C(=O)N(Cc1ccccc1OC)C2	10.8	/	/	-11.4	/	/	/	/
Cc1ccc(C(=O)Sc2cccccc2=O)cc1	94.1*	74.9*	61.4	48.7*	75.0*	0.8	89.0*	91.8*
Cn1c(O)c(N=NC(=S)Nc2ccccc2F)c2cc(S(=O)(=O)N3CCOCC3)ccc21	2.2	4.4	-1.6	4.3	37.8	2.8	/	/
CC1=CC(=O)C(C(C)C)=C/C1=N/OS(=O)(=O)c1ccccc1	13.9	-15.8	9.0	58.1*	-6.1	-35.3	9.6	12.7
SMILES	NCOA2 inhibitor	SRC3 inh	LRH-1 inv ag	COUP-TFII inh	Gli-Sufu block	SRC1 inh	VP16 Luc counter	COUP-TFII conf
O=C(Nc1ccc(Oc2ccccc2)cc1)c1csc([C@@H]2O[C@H](CO)[C@@H](O)[C@H]2O)n1	27.8	-14.5	37.4	65.8*	/	32.6	7.1	50.8*
O=C(Cn1cnc([N+](=O)[O-])n1)c1ccccc1	-8.9	5.5	18.7	-2.0	24.0	1.2	/	/
O=C1C(=C(c2ccccc2)N2CCOCC2)Cc2ccccc21	-145.4	8.5	14.1	38.8*	/	-8.7	39.8*	14.3
C=CCc1cccc(CNc2cnc3ccccc3c2)c1O	26.6	-11.7	16.4	46.6*	48.8	4.4	-53.5	25.4
O=C(Nc1ccc2nc3n(c(=O)c2c1)CCCCC3)c1c(F)ccc([N+](=O)[O-])c1F	71.3*	0.0	4.1	42.7*	-2.4	-156.4	60.2*	78.7*
O=C(NCc1cccnc1)/C(=C/c1ccc(-c2ccc(Cl)cc2)o1)S(=O)(=O)c1ccccc1	65.5*	67.7*	56.2	49.0*	4.6	52.4	45.1*	44.0*
COC(=O)[C@]12C[C@H](CC(=O)N3CCSCC3)C(=O)N(Cc3ccc4c(c3)OCO4)C1=C[C@H](C(C)C)O[C@@H]2C1CC1	-11.1	/	/	18.5	/	/	/	/
Cc1ccc2[nH]c3c(N4CCN(Cc5ccc6c(c5)OCO6)CC4)ncnc3c2c1	7.4	/	/	1.5	/	/	/	/
COc1cc2c(c(OC)c1OC)-c1ccc(OC)c(=O)cc1C(NC(=O)c1ccccc1)CC2 (stereo unspecified)	6.2	30.4	18.9	-47.0	44.6	-11.3	/	/
COc1ccc(CNc2nc3ccccc3n2CCN2CCOCC2)cc1	4.2	1.4	-19.4	13.9	9.5	2.5	/	/
CN(C)CCNC(=O)Cc1ncc(C(F)(F)F)cc1Cl	-13.6	10.5	1.5	12.6	4.4	-8.1	/	/
CCOc1ccc(N(CC(=O)Nc2c(C)n(C)n(-c3ccccc3)c2=O)S(=O)(=O)c2cccc3cccnc23)cc1	27.5	/	/	-8.8	/	/	/	/
COc1ccc(C(=O)Nc2ccc(C)c(S(=O)(=O)N3CCCCCC3)c2)cc1	7.4	5.0	7.2	45.9*	19.1	15.6	-0.2	19.7
CN(Cc1ccccc1)C(=O)OCc1cn(Cc2ccccc2)nn1	-5.5	/	/	-10.3	/	/	/	/
CC1CCN(c2ccc(-c3cccs3)nn2)CC1	62.1*	40.5	32.4	45.1*	10.5	17.9	19.9*	42.5*
COc1cccc(CNc2nc(NCC3CC3)nc3ccsc23)c1OC	40.6	21.0	34.1	58.5*	/	6.1	-3.0	19.4
CCOc1ccc(CCNC(=O)c2ccc3[nH]ccc3c2)cc1OCC	/	/	/	40.6*	/	/	-11.6	13.1
COc1c(C(CC(C)C)OC(C)=O)ccc2c1C(=O)OCc1cc(C)cc(O)c1O2 (stereo unspecified)	11.5	15.9	11.8	49.4*	11.8	12.4	0.4	7.8
CC1(C)CC(=O)c2sc(N3CCCCC3)nc2C1	-41.0	-118.7	-64.2	-10.6	8.4	-71.9	/	/
CCn1c(COc2ccccc2)nnc1SCC(=O)Nc1ccc(Oc2ccccc2)cc1	8.6	/	/	15.3	/	/	/	/
